Screening data as filed in PubChem BioAssay.
Rows were chosen to be rich in hits. Some 22% of all compounds tested hit in one or more screens of this group.
CYP2C9 inh: inhibitors of human CYP2C9; CYP2C9 Supersomes, luciferin-H conversion, luminescence; inhibition, % at 5 µM; actives 20% (n = 96,000); AID 777;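 active means blocking of liver enzyme CYP2C9 beyond about 50% at 5 µM, limit read from the data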
Target sequence (P11712 whole entry, looked up): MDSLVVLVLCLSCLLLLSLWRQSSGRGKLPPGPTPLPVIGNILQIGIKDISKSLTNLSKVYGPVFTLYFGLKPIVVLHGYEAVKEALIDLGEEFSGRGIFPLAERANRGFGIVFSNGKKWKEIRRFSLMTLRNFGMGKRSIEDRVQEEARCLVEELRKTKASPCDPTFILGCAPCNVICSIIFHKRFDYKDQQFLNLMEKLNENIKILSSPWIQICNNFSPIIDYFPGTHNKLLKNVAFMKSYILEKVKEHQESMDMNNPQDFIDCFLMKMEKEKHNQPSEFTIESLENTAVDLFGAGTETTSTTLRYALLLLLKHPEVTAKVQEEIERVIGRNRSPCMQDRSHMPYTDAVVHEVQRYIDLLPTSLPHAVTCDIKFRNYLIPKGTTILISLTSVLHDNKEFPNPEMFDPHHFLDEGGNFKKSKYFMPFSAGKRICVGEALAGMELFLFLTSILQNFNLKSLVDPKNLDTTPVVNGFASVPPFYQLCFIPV
Measles CPE: protection of cells from measles virus; Measles virus-infected cells, CPE protection, absorbance; protection (pct of control), % at 4 µM; actives 1.5% (n = 140,000); AID 841; in the data active means protection mostly above about 24%, no sharp cut-off; inactive means mostly below about 26%
CYP2C19 inhib: inhibitors of human CYP2C19. P33261. CYP2C19 Supersomes, luciferin-H EGE luminescence, 30 min. inhibition, % at 5 µM. actives 21% (n = 96,000). AID 778;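 active means CYP2C19 inhibition above a set limit at 5 µM in the primary screen, cut at about 50% in these data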;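 further: plate controls were negative control wells for no effect and 2.5 mM tranylcypromine positive control for full effect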
CYP2C19 activ: activators of human cytochrome P450 2C19. recombinant CYP2C19, luciferin-H EGE luminescence; active compounds read high; 0 = fully inhibited enzyme, 1 = untreated enzyme. 96,000 tested, under 10 active. activation factor at 5 µM. P33261. AID 1025;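 active means activation factor of at least 2 at 5 µM in the primary screen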;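 further: 0 = wells with 2.5 mM tranylcypromine and 1 = vehicle-only wells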
CYP2C9 activ: increases human cytochrome P450 2C9 activity | P11712 | recombinant CYP2C9, luciferin-H conversion, luminescence; active compounds read high; factor 1 = untreated enzyme, 0 = blocked | activation factor at 5 µM | actives 1.4% (n = 96,000);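 active means activation factor of 2 or more for CYP2C9 at a 5 µM dose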;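 further: 0 = sulfaphenazole-blocked wells and 1 = vehicle-only wells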
* marks the source's active call; other numbers are inactive results; x = no result given.

SMILES	CYP2C9 inh	Measles CPE	CYP2C19 inhib	CYP2C19 activ	CYP2C9 activ
OCC#Cc1cnc2ccccc2c1	15.4	1.1	26.9	0.7	0.8
CCOc1cc(/C=N/NC(=O)C(=O)NC)cc(Br)c1O	x	13.4	x	x	x
COc1cccc(C(=O)O/N=C/c2ccc(Sc3ccc(C)cc3)nc2)c1	19.0	4.6	9.7	0.9	0.8
O=C(Nc1scc(-c2ccccc2)c1C(=O)O)c1ccco1	11.9	26.1	11.7	0.9	0.9
COc1ccc(OC)c(C(c2nnnn2CCC(C)C)N2CCN(C(=O)c3ccco3)CC2)c1 (configuration not stated)	74.3*	5.5	66.9*	0.3	0.3
COc1ccc(OC)c(S(=O)(=O)N2CCC(C(=O)NCCc3ccccc3)CC2)c1	-216.5	4.1	41.2	0.6	3.2*
CSc1nc(-c2ccco2)nn1C(=O)c1ccc(C)cc1	-5.1	34.1	-13.2	1.1	1.1
Cc1ccc(C(=O)NNC(=O)CCN2C(=O)C3CCCCC3C2=O)cc1 (configuration not stated)	x	3.5	x	x	x
NNC(=O)c1cc(Cl)ccc1Cl	x	6.3	x	x	x
CCCOc1ccccc1N/C(=N/c1nc(C)cc(C)n1)NC(=O)COc1ccc(OC)cc1	92.4*	5.3	89.8*	0.1	0.1
O=c1cc(-c2ccccc2)nc2nc(SCc3ccccc3)[nH]n12	89.9*	12.5	0.7	1	0.1
CCS(=O)(=O)n1nc(-c2ccco2)nc1SC	36.6	23.2	34.9	0.7	0.6
CC(=O)Nc1ccc(NC(=O)CN(C)CCC#N)cc1	-35.9	4.1	-17.4	1.2	1.4
CC(NC(=O)CCl)c1ccc(Cl)c(Cl)c1 (configuration not stated)	47.0	11.7	86.0*	0.1	0.5
CC(C)OC(=O)CC(NC(=O)OC(C)(C)C)c1ccccc1 (configuration not stated)	x	4.2	x	x	x
Cc1cc(C)n(C(=O)c2ccc(S(=O)(=O)N3CCOCC3)cc2)n1	53.1*	12.3	-12.0	1.1	0.5
Cc1occc1-c1nnc(SCC(=O)N2CCOCC2)n1CCc1ccccc1	-3.7	17.7	-4.9	1	1
Cc1ccc(C)c(C2=CSC3=NCCN23)c1	30.1	4.2	52.1*	0.5	0.7
Cc1nc(-c2ccccc2)sc1C(=O)CSc1ccc(Br)cc1	85.1*	4.7	13.4	0.9	0.1
Cc1ccc(S(=O)(=O)NC2=C(N3CCN(Cc4ccccc4)CC3)C(=O)c3ccccc3C2=O)cc1	63.1*	4.0	-5.3	1.1	0.4
COc1ccc(Br)cc1C1CC(=O)N2CN(C)CSC2=C1C#N (configuration not stated)	87.9*	13.5	59.7*	0.4	0.1
O=C(Cn1cnc2c(cnn2-c2ccc(Cl)cc2)c1=O)NCCc1ccccc1	19.9	7.5	40.8	0.6	0.8
Cc1cccc2nc(CSc3ccccc3C(=O)O)cn12	x	54.2*	x	x	x
O=C(COC(=O)Cn1cnc2ccccc2c1=O)Nc1cc(Cl)ccc1[N+](=O)[O-]	x	19.6	x	x	x
O=C(CSc1nnc(COc2ccccc2F)n1-c1ccccc1)NC1CCS(=O)(=O)C1 (configuration not stated)	x	30.0	x	x	x
SMILES	CYP2C9 inh	Measles CPE	CYP2C19 inhib	CYP2C19 activ	CYP2C9 activ
CC(C)OC(=O)NCN1C(=O)C2C3C=CC(C3)C2C1=O (configuration not stated)	-4.9	2.9	-1.8	1	1
Cc1ccc(Cn2c(-n3nc(C)cc3C)nc3c2c(=O)[nH]c(=O)n3C)cc1	10.2	8.6	15.3	0.8	0.9
Cc1cc(C(F)(F)F)nn1Cc1n[nH]c(=S)n1-c1cccc(Cl)c1	-10.5	x	-7.3	1.1	1.1
Cc1ccc(C)c(CN2CCCNC2=O)c1	x	16.0	x	x	x
CCOC(=O)C1C(=O)CC(C)(O)C(C(=O)OCC)C1c1ccccc1 (configuration not stated)	x	11.3	x	x	x
COc1ccc(CCNC(=O)C(C)Sc2ccccc2)cc1OC (configuration not stated)	63.8*	20.1	56.0*	0.4	0.4
COc1ccc(CCC(=O)NC(C)C)cc1	x	15.8	x	x	x
Cc1ccc(C)c(N2CCN(C(=O)Cc3cn(C)c4ccccc34)CC2)c1	4.3	7.2	46.2	0.5	1
CC(C)=C1SC(N2CCN(Cc3ccccc3)CC2)=NC1=O	-19.6	11.5	57.0*	0.4	1.2
Cc1cccc(-n2c(SCC(=O)NCc3ccco3)nc3ccccc3c2=O)c1	47.2	8.4	16.3	0.8	0.5
CC(C)Cn1c2c(c(O)c(C(=O)Nn3c(Cc4ccccc4)nc4ccccc4c3=O)c1=O)CCCC2	x	11.8	x	x	x
Cn1c(-c2ccc3c(c2)OCO3)cnc1NCc1ccc(Cl)cc1	98.6*	25.3	66.5*	0.3	0
O=C(NC1C(=O)NNC1c1ccccc1)c1ccc(F)cc1 (configuration not stated)	30.4	2.0	16.2	0.8	0.7
O=C(Cn1nc(-c2ccc(Cl)cc2)c2ccccc2c1=O)Nc1cccnc1	59.2*	7.4	1.9	1	0.4
Cc1cccc(N(CC(=O)NCc2ccco2)C(=O)CCC(=O)Nc2ccccn2)c1	22.9	7.2	57.9*	0.4	0.8
COc1ccc(N(CC(=O)Nc2ccccc2SC)S(C)(=O)=O)cc1OC	24.6	8.5	13.5	0.9	0.8
CNc1cc(CSC)nc(SCc2ccc(Cl)cc2Cl)n1	-0.6	26.4*	-6.3	1.1	1
CCC(C)Cn1c(C(C)O)nc2ccccc21 (configuration not stated)	17.3	17.6	1.0	1	0.8
Cc1ccc(SCc2nc(-c3ccccc3)no2)cc1	51.2*	8.7	85.6*	0.1	0.5
CCCCN(C(=O)c1ccc(Cl)cc1)C1CC2CCC(C1)N2C (configuration not stated)	-3.0	6.3	21.9	0.8	1
Cc1cccc(N2CCN(C(=O)Cc3ccc(Br)cc3)CC2)c1C	31.4	8.5	70.5*	0.3	0.7
COc1ccccc1NC(=O)c1[nH]c(C)c(C(C)=O)c1C	79.1*	12.3	47.3	0.5	0.2
COc1ccc(Cl)cc1NC(=O)c1cccc(NC(=O)CCC(=O)O)c1	x	6.2	x	x	x
Cc1cc(C)n(C(=O)CCNC(=O)c2ccccc2Br)n1	-112.4	3.2	4.2	1	2.1*
COc1ccccc1CC(=O)N(CCC#N)CCC#N	x	5.7	x	x	x
SMILES	CYP2C9 inh	Measles CPE	CYP2C19 inhib	CYP2C19 activ	CYP2C9 activ
Cc1cc(C)nc(SCc2nnc(SCC(=O)Nc3nccs3)n2C)n1	x	7.0	x	x	x
Cn1c(=O)n(CC(=O)N2CCOCC2)c2ccccc21	x	10.6	x	x	x
CCOc1ccc(NC(=O)C2CCCN(S(=O)(=O)c3cccc4nsnc34)C2)cc1 (configuration not stated)	4.0	15.2	0.3	1	1
C/C(=N\NC(=O)C1(C)CC1(Br)Br)c1ccc(NC(=O)C2CCC2)cc1 (configuration not stated)	x	5.1	x	x	x
O=C(CN(CCc1ccccc1)C(=O)Cn1nnc(-c2cccs2)n1)NCc1ccco1	81.0*	20.3	56.1*	0.4	0.2
OCCN(CCO)c1nc(N2CCCCC2)c2nc(N(CCO)CCO)nc(N3CCCCC3)c2n1	x	16.2	x	x	x
Cc1ccc(C(=O)NC(=S)NCC2CCCO2)cc1 (configuration not stated)	37.1	2.0	68.3*	0.3	0.6
